The list is not random: actives were taken first. Their share in the collection is about 1.1%.
Yp Topo-I inh: inhibitors of Yersinia pestis topoisomerase I | actives 0.064% (n = 360,000) | activity, % at 10 µM | Y. pestis Topo-I cleavage product accumulation, plate reader; in the data active = activity above about 50%, passing the limit was not always enough
BJeLR viability: BJeLR cell viability loss; inhibition, % (concentration not given with the values); AID 1554; BJeLR (HRASV12) viability, CellTiter-Glo ATP luminescence, 48 h; actives 0.17% (n = 300,000); in the data active = inhibition above about 50%
CCHF vOTU inh-1: CCHFV vOTU protease inhibition | Pep-AMC fluorescence | inhibition, % at 11.5 µM | actives 0.55% (n = 370,000); note: 0% = vehicle wells with enzyme and 100% = no enzyme wells
RecA intein inh: inhibitors of M. tuberculosis RecA intein splicing. actives 0.75% (n = 290,000). inhibition, % (no concentration beside the values). AID 2221. cell-free RecA intein splicing, fluorescence. P9WHJ3; in the data active = inhibition above about 30%;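 note: 0% = vehicle wells and 100% = reference inhibitor control wells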
Target sequence (P9WHJ3 whole entry, looked up): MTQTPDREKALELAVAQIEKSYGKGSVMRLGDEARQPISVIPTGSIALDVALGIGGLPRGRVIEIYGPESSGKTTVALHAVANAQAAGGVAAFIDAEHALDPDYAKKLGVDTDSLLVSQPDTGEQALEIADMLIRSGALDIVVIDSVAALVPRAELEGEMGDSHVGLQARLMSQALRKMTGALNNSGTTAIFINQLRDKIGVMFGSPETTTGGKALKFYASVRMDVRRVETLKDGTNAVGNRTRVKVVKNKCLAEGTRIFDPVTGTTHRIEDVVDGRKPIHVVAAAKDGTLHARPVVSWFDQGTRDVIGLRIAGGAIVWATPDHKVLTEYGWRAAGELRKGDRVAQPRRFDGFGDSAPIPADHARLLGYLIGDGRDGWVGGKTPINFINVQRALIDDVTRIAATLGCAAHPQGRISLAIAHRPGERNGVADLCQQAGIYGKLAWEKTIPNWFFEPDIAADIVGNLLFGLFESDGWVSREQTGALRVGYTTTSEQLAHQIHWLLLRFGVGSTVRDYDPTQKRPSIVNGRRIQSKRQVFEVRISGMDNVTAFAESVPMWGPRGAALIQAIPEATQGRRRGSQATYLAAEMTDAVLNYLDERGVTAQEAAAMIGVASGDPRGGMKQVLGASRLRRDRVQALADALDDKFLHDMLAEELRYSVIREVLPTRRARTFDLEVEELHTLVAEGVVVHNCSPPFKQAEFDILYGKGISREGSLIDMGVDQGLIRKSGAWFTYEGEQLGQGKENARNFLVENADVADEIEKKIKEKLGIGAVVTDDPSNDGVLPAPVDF
Mtb bLac sens: beta-lactam sensitization of Mtb H37Rv; M. tuberculosis H37Rv growth with meropenem, percent inhibition; inhibition, % at 25 µM; actives 0.27% (n = 330,000); AID 434955; call rule not given here;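 note: growth measured after seven days incubation then overnight dye step; 0% = bacteria only wells and 100% = bacteria with antibiotic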
BioA inh: BioA (M. tuberculosis) enzyme inhibition; actives 0.096% (n = 360,000); purified M. tuberculosis BioA enzyme, plate reader; AID 602481; inhibition, % at 9.99 µM; in the data active = inhibition above about 40%
CCHF vOTU inh-2: confirmation of CCHF virus vOTU protease inhibitors | shares compounds with CCHF vOTU inh-1 | Recombinant CCHFV vOTU, Pep-AMC fluorescence | inhibition, % at 11.5 µM | actives 17% (n = 1,900) | AID 686976
* hit, by the source's call; . = not tested or not shown. Cut-off read from the data, not from the text of the source, unless noted: active = inhibition above about 30%; inactive = the rest.

SMILES | Yp Topo-I inh | BJeLR viability | CCHF vOTU inh-1 | RecA intein inh | Mtb bLac sens | BioA inh | CCHF vOTU inh-2
CC(=O)N(C)C[C@@H]1Oc2cc(C#CCN(C)C)ccc2S(=O)(=O)N([C@@H](C)CO)C[C@H]1C | . | . | . | . | . | -1 | .
CCCNC(=O)Nc1ccc2c(c1)C(=O)N(C)C[C@@H](OC)[C@@H](C)CN(C(=O)C1CCC1)[C@@H](C)CO2 | . | . | . | . | . | 0 | .
O=C(N[C@@H]1CC[C@H](CCn2cc(C3(O)CCCC3)nn2)O[C@@H]1CO)c1ccccc1F | . | . | . | . | . | 2 | .
COc1ccc(S(=O)(=O)Nc2ccc3c(c2)C(=O)N([C@H](C)CO)C[C@H](C)[C@@H](CN(C)C(=O)Cc2ccccc2)OCCCC[C@H](C)O3)cc1 | . | . | . | . | . | -1 | .
Cc1ccc(S(=O)(=O)Nc2ccc3c(c2)C(=O)N([C@H](C)CO)C[C@@H](C)[C@H](CN(C)S(=O)(=O)c2cn(C)cn2)OCCCC[C@@H](C)O3)cc1 | . | . | . | . | . | 0 | .
CCCC(=O)Nc1ccc2c(c1)OC[C@@H](C)N(Cc1nccs1)C[C@@H](C)[C@H](OC)CN(C)C2=O | . | . | . | . | . | -1 | .
O=C(N/N=C/c1ccc(Br)o1)/C(=C/c1ccc([N+](=O)[O-])cc1)NC(=O)c1ccccc1 | 4 | 5 | 38* | 10 | 3 | -1 | -5
O=C(CCNC(=O)c1ccc(Br)cc1)NC1CCCCCC1 | -2 | . | 37* | . | 2 | -1 | -3
COc1ccc(NC(=O)CN(C)CC(=O)NC(=O)NC2CCCCC2)cc1 | 5 | . | 38* | . | -4 | 3 | -18
COc1ccc(CN(C(=O)c2nsc(Cl)c2Cl)C(C(=O)NC2CCCC2)c2ccc(C)cc2)cc1 (stereo unspecified) | 34 | 3 | 8 | 13 | -3 | . | .
Cc1ccc(-c2ccc(/C=N\n3cnnc3)o2)c(Br)c1 | 39 | -2 | 2 | -2 | 10 | -1 | .
O=C(C1CCC(C(=O)N2CCc3ccccc32)CC1)N1CCc2ccccc21 (stereo unspecified) | -10 | -3 | 5 | -1 | 0 | 0 | .
O=C(O)c1ccc(N/N=C/c2ccc(-c3ccc(Br)cc3)o2)cc1 | -9 | -11 | 33* | -74 | 99 | 1 | -3
COc1ccc(OC)c(-c2nnc3n2N=C(c2ccc(OC)c(OC4CCCC4)c2)CS3)c1 | -2 | . | 32* | . | 24 | -1 | 23
O=C(NCc1nnc(SCc2ccc(F)cc2)n1-c1ccc(F)cc1)C12CC3CC(CC(C3)C1)C2 | 30 | 2 | 34* | 8 | 70 | 1 | -9
Cc1cccc(C)c1NC(=O)C1(C)CSCC(=O)N1CCOc1ccccc1 (stereo unspecified) | . | . | 31* | . | . | . | 4
CO[C@@H]1CN(C)C(=O)c2ccc(NC(=O)c3cc(C)on3)cc2OC[C@H](C)N(C(C)=O)C[C@@H]1C | . | . | . | . | . | 1 | .
COc1ccc(NC(=O)Nc2ccc3c(c2)C(=O)N([C@H](C)CO)C[C@H](C)[C@@H](CN(C)C(=O)CCC(F)(F)F)OCCCC[C@H](C)O3)cc1 | . | . | . | . | . | 0 | .
COc1ccc(C#Cc2ccc([C@H]3[C@@H](CO)N4CCCCN(S(=O)(=O)c5cn(C)cn5)C[C@@H]34)cc2)cc1 | . | . | . | . | . | -3 | .
CC(=O)Nc1c(S(=O)(=O)c2ccccc2)c2nc3ccccc3nc2n1Cc1ccccc1 | 22 | 0 | -133 | 1 | -5 | -1 | .
Fc1ccc(-c2nnc(Cc3ccc(Cl)cc3)o2)cc1 | 25 | 4 | 30* | 3 | 7 | -2 | -15
Cc1ccccc1N=C1c2ccccc2C(=O)C1[N+](=O)[O-] (stereo unspecified) | 3 | -2 | 34* | 1 | 16 | 1 | 7
Oc1ccc(CNc2ccccc2F)c2cccnc12 | -8 | -11 | 14 | -3 | 95 | -1 | .
COc1ccc(CN(C)C(=O)CCl)cc1 | 0 | . | -6 | . | . | . | .
COc1ccc(N2C(=O)[C@@H]3[C@H](C2=O)[C@H]2c4ccccc4C=CN2[C@@H]3C(C)=O)cc1 | 7 | . | 92* | 11 | 1 | -3 | 92*
CN1CCN(S(=O)(=O)c2cccc(C(=O)N(Cc3nnc(-c4ccc(Cl)cc4)o3)C3CC3)c2)CC1 | 28 | 0 | 34* | 0 | 5 | . | -13
C[C@H]1CN([C@@H](C)CO)C(=O)Cc2cc(NS(=O)(=O)c3ccc(Cl)cc3)ccc2O[C@@H]1CN(C)C(=O)NC1CCCCC1 | . | . | . | . | . | 2 | .
Cc1ccc(-c2csc(NC(=O)CSc3nc(C)cc(=O)[nH]3)n2)cc1 | . | 8 | 5 | 5 | -4 | . | .
CCc1nc(N)nc(N)c1-c1ccc(NCCN)c([N+](=O)[O-])c1 | 3 | . | 8 | . | . | . | .

Screening data (PubChem BioAssay)
